The test addresses Serine/threonine-protein kinase PAK 6 (Homo sapiens) (UniProt Q9NQU5). Particulars: at 1 µM.
Sequence of Serine/threonine-protein kinase PAK 6 (Homo sapiens) (Q9NQU5 whole entry, looked up): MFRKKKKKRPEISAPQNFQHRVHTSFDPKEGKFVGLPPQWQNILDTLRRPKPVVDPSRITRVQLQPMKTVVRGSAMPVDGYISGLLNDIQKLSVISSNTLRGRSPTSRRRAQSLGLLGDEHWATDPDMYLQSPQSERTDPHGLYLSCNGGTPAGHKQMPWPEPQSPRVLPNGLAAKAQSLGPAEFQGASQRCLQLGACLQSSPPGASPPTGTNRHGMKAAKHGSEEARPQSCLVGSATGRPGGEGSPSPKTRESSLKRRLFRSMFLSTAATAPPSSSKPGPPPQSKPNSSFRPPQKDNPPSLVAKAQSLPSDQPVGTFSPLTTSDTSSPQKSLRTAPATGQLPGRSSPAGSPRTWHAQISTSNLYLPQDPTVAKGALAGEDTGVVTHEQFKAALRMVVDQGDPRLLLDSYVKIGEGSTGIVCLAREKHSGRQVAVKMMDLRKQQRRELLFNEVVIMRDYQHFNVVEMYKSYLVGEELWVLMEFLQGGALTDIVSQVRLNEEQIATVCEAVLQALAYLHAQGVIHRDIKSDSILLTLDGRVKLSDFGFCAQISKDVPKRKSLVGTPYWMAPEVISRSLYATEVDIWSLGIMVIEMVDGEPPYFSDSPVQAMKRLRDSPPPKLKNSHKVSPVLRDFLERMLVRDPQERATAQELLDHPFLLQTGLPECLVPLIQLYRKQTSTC
A word on the inhibition: it is the drop in the measured response relative to a control, in per cent. In the case of `O=C(Nc1ccc(Oc2ccc3[nH]c(NC(=O)c4ccccc4)nc3c2)cc1)Nc1cc(C(F)(F)F)ccc1F`, the inhibition stood at 3.44%. Regarding `CCS(=O)(=O)c1ccc(OC)c(Nc2ncc(-c3cccc(-c4ccccc4F)c3)o2)c1`, the inhibition came out at 1.97%. Take `C[C@@H](Oc1cc(-n2cnc3ccc(OCC4CCN(C)CC4)cc32)sc1C(N)=O)c1ccccc1Cl`: the inhibition is -3.14%. The value for `Clc1ccc(CNc2nccc(-c3cnn4ncccc34)n2)cc1` was -0.19%; that for `COc1ccc(C2=C(N3CCc4ccccc43)C(=O)NC2=O)cc1` was -1.91%; that for `CCN(CC)Cc1ccc(Nc2nccc(-c3cnn4ncccc34)n2)cc1` was -2.98%. As to `COc1cc2ncn(-c3cc(OCc4ccccc4C(F)(F)F)c(C(C)=O)s3)c2cc1OC`, the inhibition was -3.04%. The value for `Fc1ccc(-c2nc3n(c2-c2ccncc2)CCS3)cc1` was -7.43%. The value for `COc1cccc(/C=N/Nc2ncnc3c2cnn3-c2cccc(OC)c2)c1` was -7.63%; that for `CS(=O)(=O)CCNCc1ccc(-c2ccc3ncnc(Nc4ccc(OCc5ccccc5)c(Br)c4)c3c2)o1` was -7.5%; that for `COc1cc(N2CCN(C(C)C)CC2)ccc1Nc1nc(Nc2ccc(F)cc2C(=O)NC[C@@H](O)CO)c2cc[nH]c2n1` was -2.37%. The value for `CN(C)c1ccc2c(c1)/C(=C/Nc1ccc(S(N)(=O)=O)cc1)C(=O)N2` was -1.53%; that for `CN(C)CCCNc1nccc(-c2c(-c3ccc(F)cc3)nn3cc(C(F)(F)F)ccc23)n1` was -4.04%. Regarding `Nc1nccc(-c2c(-c3ccc(F)cc3)ncn2C2CCC(O)CC2)n1` (stereo not given), the inhibition was -1.54%. In the case of `COc1cc2ncn(-c3cc(OCCc4ccccc4)c(C(N)=O)s3)c2cc1OC` it was -0.86%.

These data come from ChEMBL document CHEMBL1961873, “Compounds: GSK PKIS; Assays: Nanosyn kinase panel” (2012).
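Also: values are mean percent inhibition of PAK6 kinase.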
